# This is one part of a sample in which the strongest signals are shown more often than they occur.
# B1: DETC sTCR (Mus musculus) (protein)
# chain: LDVYLEPVAKTFTVVAGDPASFYCTVTGGDMKNYHMSWYKKNGTNALFLVYKLNSNSTDGGKSNLKGKINISKNQFILDIQKATMKDAGTYYCGSDIGGSSWDTRQMFFGTGIELFVEPKSQPPAKPSVFIMKNGTNVACLVKDFYPKEVTISLRSSKKIVEFDPAIVISPSGKYSAVKLGQYGDSNSVTCSVQHNSETVHSTDFEPYANSFNNEKLPEPENDTQISEPCSSADLVPRGSTTAPSAQLKKKLQALKKKNAQLKWKLQALKKKLAQHHHHHHDSWISQDQLSFTRRPNKTVHISCKLSGVPLHNTIVHWYQLKEGEPLRRIFYGSVKTYKQDKSHSRLEIDEKDDGTFYLIINNVVTSDEATYYCACWDSSGFHKVFAEGTKLIVIPSDKRLDADISPKPTIFLPSVAETNLHKTGTYLCLLEKFFPDVIRVYWKEKDGNTILDSQEGDTLKTNDTYMKFSWLTVPERAMGKEHRCIVKHENNKGGADQEIFFPSIKKVAVSTKPTTCSSADLVPRGSTTAPSAQLEKELQALEKENAQLEWELQALEKELAQLNDIFEAQKIEW
# Legend:
# Experiment in all cases: glycan array binding signal (z-score within array); higher = stronger binding
# Settings in all cases: glycan notation: IUPAC condensed, linker removed
# [1] = molecular target: Fuc(a1-2)Gal(b1-3)GlcNAc(b1-3)[Gal(b1-4)[Fuc(a1-3)]GlcNAc(b1-6)]Gal(b1-4)Glc
# Summary of the method: (§1)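 Glycan array data came from 3228 arrays in the Consortium for Functional Glycomics database, and only arrays with an available protein sequence were kept. Glycan names were put into IUPAC-condensed notation, and columns mapping to the same glycan were averaged. The binding signal is a within-array Z-score, averaged across arrays of one protein sequence run at different concentrations or buffers and across linkers. A negative Z-score can be read as non-binding.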
# [2] = molecular target: Fuc(a1-2)Gal6S(b1-4)GlcNAc
# Summary of the method: as §1
# Fuc(a1-2)[Gal(a1-3)]Gal = molecular target: Fuc(a1-2)[Gal(a1-3)]Gal
# Summary of the method: as §1
# [3] = molecular target: Fuc(a1-2)[Gal(a1-3)]Gal(b1-3)GlcNAc
# Summary of the method: as §1
# [4] = molecular target: Fuc(a1-3)[Gal(b1-4)]GlcNAc(b1-2)Man(a1-3)[Fuc(a1-3)[Gal(b1-4)]GlcNAc(b1-2)Man(a1-6)]Man(b1-4)GlcNAc(b1-4)GlcNAc
# Summary of the method: as §1
# [5] = molecular target: Fuc(a1-3)[Gal(b1-4)]GlcNAc(b1-3)Gal(b1-3)[Fuc(a1-4)]GlcNAc
# Summary of the method: as §1
# Gal(b1-2)Gal = molecular target: Gal(b1-2)Gal
# Summary of the method: as §1
# [6] = molecular target: Gal(b1-4)GlcNAc(b1-2)Man(a1-6)[Man(a1-3)]Man(b1-4)GlcNAc(b1-4)GlcNAc
# Summary of the method: as §1
# [7] = molecular target: Gal(b1-4)GlcNAc(b1-3)Gal(b1-4)Glc
# Summary of the method: as §1
# Gal3S(b1-4)GlcNAc = molecular target: Gal3S(b1-4)GlcNAc
# Summary of the method: as §1
# Gal3S6S(b1-4)GlcNAc = molecular target: Gal3S6S(b1-4)GlcNAc
# Summary of the method: as §1
# GalNAc(a1-3)Gal = molecular target: GalNAc(a1-3)Gal
# Summary of the method: as §1
# [8] = molecular target: GlcNAc(a1-4)Gal(b1-4)GalNAc
# Summary of the method: as §1
# [9] = molecular target: GlcNAc(a1-4)Gal(b1-4)GlcNAc(b1-3)Gal(b1-4)[Fuc(a1-3)]GlcNAc(b1-3)Gal(b1-4)[Fuc(a1-3)]GlcNAc
# Summary of the method: as §1
# [10] = molecular target: GlcNAc(b1-3)Gal(b1-4)GlcNAc
# Summary of the method: as §1
# GlcNAc(b1-3)Man = molecular target: GlcNAc(b1-3)Man
# Summary of the method: as §1
# [11] = molecular target: Man(a1-2)Man(a1-2)Man(a1-6)[Man(a1-3)]Man
# Summary of the method: as §1
# Man(a1-2)Man(a1-3)Man = molecular target: Man(a1-2)Man(a1-3)Man
# Summary of the method: as §1
# [12] = molecular target: Neu5Ac(a2-3)Gal(b1-3)GalNAc6S
# Summary of the method: as §1
# [13] = molecular target: Neu5Ac(a2-3)Gal(b1-4)GlcNAc(b1-3)Gal(b1-4)GlcNAc(b1-3)Gal(b1-4)GlcNAc
# Summary of the method: as §1
# [14] = molecular target: Neu5Ac(a2-6)GlcNAc(b1-4)GlcNAc(b1-4)GlcNAc
# Summary of the method: as §1
# [15] = molecular target: Neu5Ac9Ac(a2-3)Gal(b1-4)GlcNAc
# Summary of the method: as §1
# [16] = molecular target: Neu5Gc(a2-3)Gal(b1-3)GlcNAc
# Summary of the method: as §1
binder,measurement,setting,value
B1,glycan array binding signal (z-score),[1],-0.448
same,glycan array binding signal (z-score),[2],2.96
same,glycan array binding signal (z-score),Fuc(a1-2)[Gal(a1-3)]Gal,0.343
same,glycan array binding signal (z-score),[3],-0.572
same,glycan array binding signal (z-score),[4],-0.52
same,glycan array binding signal (z-score),[5],-0.531
same,glycan array binding signal (z-score),Gal(b1-2)Gal,-0.101
same,glycan array binding signal (z-score),[6],6.38
same,glycan array binding signal (z-score),[7],-0.495
same,glycan array binding signal (z-score),Gal3S(b1-4)GlcNAc,2.74
same,glycan array binding signal (z-score),Gal3S6S(b1-4)GlcNAc,-0.25
same,glycan array binding signal (z-score),GalNAc(a1-3)Gal,-0.71
same,glycan array binding signal (z-score),[8],3.96
same,glycan array binding signal (z-score),[9],5.91
same,glycan array binding signal (z-score),[10],-0.215
same,glycan array binding signal (z-score),GlcNAc(b1-3)Man,-0.035
same,glycan array binding signal (z-score),[11],0.993
same,glycan array binding signal (z-score),Man(a1-2)Man(a1-3)Man,-0.043
same,glycan array binding signal (z-score),[12],1.09
same,glycan array binding signal (z-score),[13],-0.518
same,glycan array binding signal (z-score),[14],5.83
same,glycan array binding signal (z-score),[15],0.262
same,glycan array binding signal (z-score),[16],-0.599
